Inconclusive results are not listed. Activity calls are given as the source filed them. Unless noted, calls follow the shape of the dose curve; as a rule, active = well fitted curve in the direction sought with a large enough effect in the repeat runs; inconclusive = weak or mixed curves; inactive = no such curve, though single readings can be large; an effect the other way counts as inactive or inconclusive.

Experimental findings from PubChem BioAssay (Tox21) are described below.

Test [1] in a line: qHTS assay to identify small molecule antagonists of the thyroid receptor (TR) signaling pathway (AID 743065). Also: nearly all actives have a fitted effect of over 55% in size. Also: potency is read from the fitted curve at half-maximal effect. The procedure, abridged: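 Antagonism measured as loss of luciferase signal in GH3 cells stably carrying a TRE-luciferase reporter, co-treated with compound and T3 (1 nM final) for 23.5 h at 37 C. Viability was read in the same well by CellTiter-Fluor.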
The test system of test [2] is thyroid hormone receptor (rat, GH3 cells). Put plainly: qHTS assay to identify small molecule agonists of the thyroid receptor (TR) signaling pathway (AID 743066; calls by dose curve).
Test [3] in a line: qHTS assay to identify small molecule antagonists of the estrogen receptor alpha (ER-alpha) signaling pathway - cell viability counter screen (AID 743074; calls by dose curve;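 also: HEK293 cells carrying ER-alpha-UAS-bla reporter stimulated with 17beta-estradiol; nearly all actives have a fitted effect of over 45% in size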).
Test [4] is described as follows: qHTS assay to identify small molecule antagonists of the estrogen receptor alpha (ER-alpha) signaling pathway using the BG1 cell line - cell viability counter screen (AID 743081).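 Also: compound given together with 17beta-estradiol as the ER stimulus; nearly all actives have a fitted effect of over 45% in size.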 A general note: In qHTS, concentration-response curves come from the screen itself.
Test [5] has as its target Aromatase (Homo sapiens) (UniProt P11511). Nature of the test: qHTS assay to identify aromatase inhibitors (AID 743083). Also: nearly all actives have a fitted effect of over 55% in size. Also: potency is read from the fitted curve at half-maximal effect.
The nature of test [6]: qHTS assay to identify aromatase inhibitors - cell viability counter screen (AID 743084).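 Also: cells stimulated with testosterone during compound exposure; nearly all actives have a fitted effect of over 55% in size.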 Also: potency is read from the fitted curve at half-maximal effect.
Test [7] deals with Estrogen receptor (Homo sapiens) (UniProt P03372). Nature of the test: qHTS assay to identify small molecule agonists of the estrogen receptor alpha (ER-alpha) signaling pathway (AID 743075; calls by dose curve;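 also: HEK293 GripTite cells with ER-alpha and UAS-driven beta-lactamase reporter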).
Test [8] shares this target. Nature of the test: qHTS assay to identify small molecule agonists of the estrogen receptor alpha (ER-alpha) signaling pathway using the BG1 cell line (AID 743079). Also: nearly all actives have a fitted effect of over 20% in size. Also: potency is read from the fitted curve at half-maximal effect. The conditions noted are these: BG1Luc4E2 cells, ERE-luciferase agonist, 22 h; activation: at 70.3 µM (top of the series).
A short description of test [9]: qHTS assay to identify small molecule antagonists of the estrogen receptor alpha (ER-alpha) signaling pathway using the BG1 cell line (AID 743080; calls by dose curve;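 also: BG1 cells stimulated with 17beta-estradiol alongside compound; potency is read from the fitted curve at half-maximal effect; nearly all actives have a fitted effect of over 25% in size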). The gist of the method:
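Endogenous full-length ER-alpha in BG1-Luc-4E2 cells drives a stably integrated 4×ERE luciferase gene; compounds were tested against 17beta-estradiol over 21.5 h, with luminescence and multiplexed viability fluorescence recorded.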

Chain of Aromatase (Homo sapiens) (P11511 whole entry, looked up): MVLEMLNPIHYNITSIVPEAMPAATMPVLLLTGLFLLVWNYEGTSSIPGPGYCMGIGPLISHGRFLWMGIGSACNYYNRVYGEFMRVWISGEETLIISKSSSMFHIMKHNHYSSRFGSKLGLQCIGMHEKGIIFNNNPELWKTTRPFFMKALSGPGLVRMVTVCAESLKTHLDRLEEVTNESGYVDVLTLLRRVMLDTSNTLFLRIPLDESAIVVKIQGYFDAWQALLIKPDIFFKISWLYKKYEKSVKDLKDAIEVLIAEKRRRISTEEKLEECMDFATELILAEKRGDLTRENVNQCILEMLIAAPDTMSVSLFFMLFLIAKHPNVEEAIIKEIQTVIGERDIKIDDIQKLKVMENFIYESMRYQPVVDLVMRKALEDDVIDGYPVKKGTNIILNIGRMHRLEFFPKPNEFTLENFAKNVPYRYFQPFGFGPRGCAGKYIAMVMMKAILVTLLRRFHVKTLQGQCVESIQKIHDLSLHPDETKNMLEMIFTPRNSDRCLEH
Chain of Estrogen receptor (Homo sapiens) (P03372 whole entry, looked up): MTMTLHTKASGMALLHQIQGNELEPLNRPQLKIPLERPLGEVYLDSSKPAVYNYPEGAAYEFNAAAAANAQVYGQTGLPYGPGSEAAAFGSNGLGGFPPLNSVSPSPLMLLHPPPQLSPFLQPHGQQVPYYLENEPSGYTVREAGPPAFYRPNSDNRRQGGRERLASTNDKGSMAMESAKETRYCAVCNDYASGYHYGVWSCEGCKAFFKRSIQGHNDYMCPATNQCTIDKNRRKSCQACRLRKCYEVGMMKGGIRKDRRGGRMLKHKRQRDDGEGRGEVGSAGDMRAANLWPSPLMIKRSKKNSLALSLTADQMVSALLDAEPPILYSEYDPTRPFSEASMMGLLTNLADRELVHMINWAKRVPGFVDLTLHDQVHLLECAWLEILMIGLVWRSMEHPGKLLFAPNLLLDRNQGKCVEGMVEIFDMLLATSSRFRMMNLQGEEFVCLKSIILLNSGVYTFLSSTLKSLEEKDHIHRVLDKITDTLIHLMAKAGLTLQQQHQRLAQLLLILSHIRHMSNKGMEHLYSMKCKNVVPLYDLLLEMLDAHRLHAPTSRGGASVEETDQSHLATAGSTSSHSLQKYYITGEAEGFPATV

For `CCC(OCCCOC)OC(C)=O` (stereo unspecified), the Potency entry in test [1], in test [3], in test [4], in test [5] and in test [6] was “inactive” throughout. Moreover, the call in test [2] was inactive.

For the compound `CCC1NC(=O)c2cc(S(N)(=O)=O)c(Cl)cc2N1` (stereo unspecified), the Potency entry in test [1], in [4] and in [5] was “inactive” in each case. Also, the outcome in [2] was inactive.

As to `O=c1cc(-c2ccccc2)oc2ccc3ccccc3c12`, the results for the Potency in test [1], in test [8] and in test [5] were 9.69 µM (active), 2.43 µM (active) and 13.7 µM (active), respectively. In test [2], the compound was classed as inactive. The Potency entry in [7], in test [4] and in test [6] was “inactive” throughout.

Turning to `Clc1cc(Cl)nc(Cl)n1`, the Potency entry in [1], in test [3], in test [4], in [5] and in [6] was “inactive” throughout. In addition, the call in test [2] was inactive.

Take `CCOC(=O)c1ccc(C#Cc2ccc3c(c2)C(C)(C)CCS3)nc1`: the Potency entry in test [1], in [3], in [4] and in test [6] was “inactive” in each case. For the same compound, in test [2], the compound was classed as inactive.

For `CC(C)C=O`, the Potency result in test [1], in test [3], in test [4], in test [5] and in [6] was “inactive” in each case. In addition, the compound was called inactive in test [2].

Take `O=C(O)c1cccc(-c2noc(-c3ccccc3F)n2)c1`: the Potency in test [1] was 10.6 µM (active). The compound was classed as inactive in [2]. Also, the Potency entry in test [4], in test [5] and in test [6] was “inactive” in each case.

Consider `Cc1ccc(OC(=O)c2ccccc2O)cc1`, for which the Potency result in test [1], in [3], in test [4], in test [5] and in test [6] was “inactive” in each case. For the same compound, the outcome in test [2] was inactive.

For `O=C(Nc1cccc2c(=O)cc(-c3nn[nH]n3)oc12)c1ccc(OCCCCc2ccccc2)cc1`, the Potency result in test [1], in test [3], in test [4], in test [5] and in test [6] was “inactive” throughout. Also, the compound was classed as inactive in [2].

For `CCCCCCCCN`, the Potency result in test [1], in test [3], in [4], in test [5] and in test [6] was “inactive” in each case. In addition, the call in test [2] was inactive.

Consider `CC1CC(OC(=O)C(O)c2ccccc2)CC(C)(C)N1C` (stereo unspecified), for which the Potency result in [1], in test [3], in [4], in [5] and in [6] was “inactive” each time. For the same compound, the result in [2] was inactive.

As to `CC[C@]1(O)C[C@H]2CN(CCc3c([nH]c4ccccc34)[C@@](C(=O)OC)(c3cc4c(cc3OC)N(C=O)[C@H]3[C@@](O)(C(=O)OC)[C@H](OC(C)=O)[C@]5(CC)C=CCN6CC[C@]43[C@@H]65)C2)C1`, the Potency was 0.0944 µM (active) in [1] and 0.0531 µM (active) in test [9]. Besides, in test [2], the compound was called inactive. The Potency result in [4] and in test [5] was “inactive” in each case.

`CC1=C(CC=O)C(C)(C)CCC1`: the Potency result in test [1], in test [3], in test [4], in test [5] and in test [6] was “inactive” in each case. Besides, the outcome in [2] was inactive.

`c1ccc2c(c1)CCc1ccccc1N2`: the Potency result in test [1], in test [4] and in test [5] was “inactive” each time. The compound was called inactive in test [2].

`CCCCCCNC(=O)n1cc(F)c(=O)[nH]c1=O`: the Potency in test [1] was 2.66 µM (active). Further, the result in test [2] was inactive. Further, the Potency entry in [3], in [4], in test [5] and in test [6] was “inactive” throughout.

Turning to `CC(=O)OCCN(CCOC(C)=O)c1ccc(N=Nc2ccc([N+](=O)[O-])cc2C#N)cc1`, the values for the Potency in [1] and in test [6] were 61.1 µM (active) and 27.3 µM (active), respectively. Besides, the call in [2] was inactive. Moreover, in test [3], the Potency entry was “inactive”.

As for `OC[C@H]1O[C@@H](n2cnc3c(=S)nc[nH]c32)[C@H](O)[C@@H]1O`, the Potency in [1] was 23.7 µM (active). Moreover, the compound was classed as inactive in [2]. Also, the Potency result in test [7], in test [8], in test [4], in test [5] and in test [6] was “inactive” throughout.

Regarding `CC(=O)OCC[N+](C)(C)C`, the Potency result in [1], in [3], in [4], in test [5] and in test [6] was “inactive” each time. In addition, the call in test [2] was inactive.

In the case of `CC(=O)c1ccc([N+](=O)[O-])cc1`, the Potency entry in test [1], in [3], in [4], in test [5] and in test [6] was “inactive” throughout. Besides, the compound was called inactive in test [2].

As to `C[C@@]12CCC[C@H]1[C@@H]1CC[C@H]3C[C@@H](O)CC[C@]3(C)[C@H]1CC2`, the Potency result in [1] and in test [4] was “inactive” in each case. Also, the result in [2] was inactive.

With `CCC1CO1` (stereo unspecified), the Potency entry in [1], in [4], in [5] and in test [6] was “inactive” each time. The outcome in test [2] was inactive.

With `CC1(C)[C@@H](OC(=O)CCC(=O)O)CC[C@]2(C)[C@H]3C(=O)C=C4[C@@H]5C[C@@](C)(C(=O)O)CC[C@]5(C)CC[C@@]4(C)[C@]3(C)CC[C@@H]12`, the Potency entry in test [1], in test [3], in test [4], in [5] and in [6] was “inactive” throughout. The outcome in test [2] was inactive.

As to `CC(CCC(=O)O)C(=O)O` (stereo unspecified), the Potency result in [1], in [3], in test [4], in [5] and in [6] was “inactive” in each case. For the same compound, the compound was classed as inactive in [2].

In the case of `C=CC(=O)OCC1CC2CC1C1CCC(COC(=O)C=C)C21` (stereo unspecified), the Potency in test [1] is 61.1 µM (active). Also, the compound was classed as inactive in test [2]. Moreover, the Potency entry in test [4], in [5] and in test [6] was “inactive” each time.

`CO/N=C(/C(=O)N[C@@H]1C(=O)N2C(C(=O)O)=C(COC(N)=O)CS[C@H]12)c1ccco1`: the Potency entry in test [1], in test [3], in test [4], in test [5] and in test [6] was “inactive” each time. Further, in [2], the compound was called inactive.

Turning to `NC(=O)c1ccncc1`, the Potency result in [1], in test [3], in test [4], in [5] and in test [6] was “inactive” in each case. The result in test [2] was inactive.

As to `CC1CC(C)C(=O)C1=O` (stereo unspecified), the Potency result in test [1], in [3], in test [4], in test [5] and in test [6] was “inactive” each time. Also, the compound was called inactive in test [2].

In the case of `CC(=O)Nc1ccc(C)cc1C`, the Potency entry in test [1], in [3], in test [4], in [5] and in [6] was “inactive” throughout. Moreover, the compound was classed as inactive in [2].
